# A selection: hits, their analogues and other compounds. The true share with any hit is near 5.4%.
# Beta cell apopt = inhibitors of cytokine-induced beta cell apoptosis, primary screen, luminescence. INS-1E cytokine-induced death, ATP luminescence, 48 h; percent of positive-control rescue, neutral wells zero. protection from apoptosis, % (concentration not given with the values). hit rate 0.8% among 300,000;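 active means Every replicate reaches about 75%, or at least half do and their mean reaches it too, limit read from the data; inconclusive means At least half of replicates reach the limit but their mean does not; inactive means Under half of replicates reach the limit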;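 further: 0% = cytokine-treated negative control wells and 100% = positive control rescue; higher means more ATP so stronger rescue from cytokine killing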
# SKKanGAS inh = S. pyogenes SKKanGAS growth inhibitors in kanamycin, primary screen, streptokinase expression inhibitor project, SKKanGAS strain, BacTiter-Glo luminescence | 6 h | inhibition, % at 7.5 µM | hit rate 1.3% among 300,000;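 active means mean replicate score, as percent of positive control median, at least 50; inconclusive means mean below 50 but one replicate at or above 50; inactive means mean and every replicate below 50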;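 further: strain carries kanamycin resistance gene driven by streptokinase promoter and grows in 40 µg/ml kanamycin; loss of luminescence reflects streptokinase promoter inhibition or plain growth inhibition; 0% = median of DMSO wells and 100% = positive control at its reference dose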
# MPTP block = mitochondrial permeability transition pore inhibitors, primary screen, biochemical, isolated mouse mitochondria, absorbance; inhibition, % at 10 µM; AID 602449, 2012; Ca2+ swelling absorbance, 30 min; hit rate 1.4% among 360,000;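 active means inhibition of 50% or more, scaled per plate between neutral and stimulator controls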;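 further: 0% = DMSO wells given calcium and 100% = 1 mM EGTA wells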
# Calb FLC = C. albicans growth inhibition with fluconazole, primary screen, CaCi-2 strain, Alamar Blue fluorescence; C. albicans CaCi-2 (fluconazole-resistant clinical isolate) + fluconazole, 48 h; growth inhibition, % (concentration not given with the values); hit rate 0.57% among 300,000; AID 1979, 2009;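 active means growth inhibition above about 58% in most replicates, limit read from the data, passing the limit was not always enough; inconclusive means exactly half the replicates above a set limit; inactive means most replicates below a set limit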;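 further: all wells also contain fluconazole at 8 µg/ml as a sub-toxic cotreatment; 0% = median of DMSO wells and 100% = median of geldanamycin control wells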
# Mdm2-MdmX inh = inhibitors of human Mdm2-MdmX association, primary screen, cell-based, luminescence, split luciferase, SaOS-2, uHTS; SaOS-2 split-luciferase Mdm2/MdmX complementation; inhibition, % at 8 µM; hit rate 3% among 330,000;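 active means inhibition of at least 50% at 8 µM in the primary screen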
# Target sequence (O15151 whole entry, looked up): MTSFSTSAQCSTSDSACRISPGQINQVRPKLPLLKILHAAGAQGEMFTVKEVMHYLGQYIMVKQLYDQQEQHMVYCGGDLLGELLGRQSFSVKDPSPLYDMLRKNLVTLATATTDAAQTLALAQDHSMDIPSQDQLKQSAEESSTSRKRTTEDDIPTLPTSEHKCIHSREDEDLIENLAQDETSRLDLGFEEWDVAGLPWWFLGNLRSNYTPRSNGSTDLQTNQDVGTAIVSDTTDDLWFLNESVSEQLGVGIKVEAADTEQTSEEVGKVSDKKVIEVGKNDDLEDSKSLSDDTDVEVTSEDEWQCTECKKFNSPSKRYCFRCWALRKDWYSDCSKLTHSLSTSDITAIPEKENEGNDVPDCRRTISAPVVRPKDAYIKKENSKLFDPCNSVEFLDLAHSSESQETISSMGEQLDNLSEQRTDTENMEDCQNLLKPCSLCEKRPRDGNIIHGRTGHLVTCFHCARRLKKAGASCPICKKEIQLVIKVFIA
# Target sequence (Q00987 whole entry, looked up): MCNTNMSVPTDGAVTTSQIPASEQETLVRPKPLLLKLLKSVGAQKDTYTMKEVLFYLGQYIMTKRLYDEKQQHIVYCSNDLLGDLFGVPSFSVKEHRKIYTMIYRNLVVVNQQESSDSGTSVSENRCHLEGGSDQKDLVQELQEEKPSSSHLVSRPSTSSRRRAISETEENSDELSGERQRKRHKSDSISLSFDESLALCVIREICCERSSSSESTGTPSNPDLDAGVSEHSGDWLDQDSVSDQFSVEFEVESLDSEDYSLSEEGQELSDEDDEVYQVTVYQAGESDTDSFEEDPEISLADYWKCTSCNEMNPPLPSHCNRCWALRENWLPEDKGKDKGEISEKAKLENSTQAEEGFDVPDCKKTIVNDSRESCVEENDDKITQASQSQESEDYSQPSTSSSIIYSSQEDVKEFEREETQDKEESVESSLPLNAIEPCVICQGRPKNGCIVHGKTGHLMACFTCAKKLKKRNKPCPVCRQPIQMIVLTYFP
# CSC inhib = cancer stem cell viability inhibitors, primary screen, luminescence | cancer stem cell-like cells viability | inhibition, % at 7.5 µM | hit rate 1.1% among 300,000 | AID 2717, 2010; in the data active means inhibition above about 75%; inconclusive means no clear call, values can overlap the other calls; tested in HMLE shEcad cells
# Mdm2-MdmX conf = Mdm2-MdmX complex disruptors, retested hits, confirmation, luminescence, single concentration. hit rate 55% among 10,000. shares compounds with Mdm2-MdmX inh. inhibition, % at 8 µM. Mdm2-MdmX binding, luminescent assay; in the data active means inhibition above about 40%
# FLuc counter = full-length luciferase signal inhibition, confirmation, counter-screen for Mdm2/MdmX interaction inhibitor project, cell-based, single concentration, SaOS-2. inhibition, % at 8 µM. AID 504607, 2011. shares compounds with Mdm2-MdmX inh. hit rate 77% among 6,200. SaOS-2 full-length luciferase counterscreen, luminescence;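 active means mean inhibition at 8 µM reaching about 37%, which flags the compound as non-specific, limit read from the data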;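 further: p53-null SaOS-2 cells with luciferase driven by a doxycycline-inducible promoter; compound on cells about two nights before reading with doxycycline added after day one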
# Starred values were filed as active, the others as inactive; ? = inconclusive; . = not tested or not shown; ! = not confirmed by another sample.
SMILES,Beta cell apopt,SKKanGAS inh,MPTP block,Calb FLC,Mdm2-MdmX inh,CSC inhib,Mdm2-MdmX conf,FLuc counter
Cc1ccc2nc(SCC(=O)Nc3cc(C(F)(F)F)ccc3N3CCOCC3)[nH]c2c1,44.5,13.0,-1.1,-0.6,84.1*,62.3,64.7*,91.5*
O=C(NOC(=O)c1cc(Br)ccc1Cl)c1cccs1,-3.3,17.2,-1.3,10.0,-15.7,-1.3,.,.
Cn1c(=O)n(C)c2cc(NC(=O)CSc3nnc(-c4ccccc4O)n3-c3ccccc3)ccc21,-2.4,-0.1,3.4,-14.6,57.9*,-7.1,19.0,.
O=C(Nc1nnc(-c2ccc3c(c2)CCCC3)o1)c1ccccc1,7.4,93.7*,1.9,87.6*,57.3*,91.6*,65.8*,47.2*
COc1cc(Nc2nc3ccccc3nc2NS(=O)(=O)c2ccc([N+](=O)[O-])cc2)cc(OC)c1OC,19.8,24.0,4.3,.,68.4*,10.6,36.0,55.2*
O=C1N/C(=N\N=C\c2cccs2)SC1Cc1ccc(Cl)cc1Cl (configuration not stated),-4.9,13.2,-0.4,-3.4,73.9*,38.7,51.5*,69.6*
Cc1ccc(C2(CCNCc3ccc(N(C)C)cc3)CCOC(C(C)C)C2)cc1 (configuration not stated),19.3,-3.1,4.0,9.5,92.5*,12.9,23.2,.
c1ccc(CCCCN2C(Nc3ccccc3)=NC[C@@H]2Cc2ccccc2)cc1,5.1,.,11.1,.,34.2,19.6,.,.
Cc1nnc(N2CCCC(C(=O)NCc3ccccc3F)C2)c2nn(-c3ccccc3)c(C)c12 (configuration not stated),2.4,4.4,-0.7,-4.6,68.5*,-30.9,29.8,.
CCN(c1ccccc1)S(=O)(=O)c1ccc(Cl)c(NC(=O)COC(=O)c2ccc[nH]c2=O)c1,-8.1,-5.1,1.2,-3.2,-18.4,-15.1,.,.
COc1cc(CNCCc2ccc(S(N)(=O)=O)cc2)ccc1OCC(=O)NC1CCCCC1,-6.7,-3.3,-1.9,-5.0,22.7,-5.2,.,.
O=C(c1c(F)cccc1F)N1CCCc2ccccc21,-3.5,3.0,3.7,1.0,36.8,-14.4,.,.
CCOC(=O)c1cc2cc(OC)ccc2n1C1CCN(CCc2ccccc2)CC1,.,.,4.1,.,.,.,.,.
CCOCC(=O)Nc1cc(C(=O)Nc2ccccc2)ccc1Cl,-0.2,-1.3,-1.4,-11.0,15.3,-2.9,.,.
COc1ccc(C(=O)c2sc(Nc3ccccc3)nc2C)cc1,.,11.4,-0.2,-13.3,-10.2,.,.,.
CN1CCN(C(=O)C2=C[C@@H](c3ccc(C(F)(F)F)cc3)C[C@@H](OCCCCO)O2)CC1,4.0,1.2,0.8,-4.2,-1.3,-1.2,.,.
Cc1cc(NC(=O)CSc2nc3cc(Cl)ccc3c(=O)n2C(C)C)no1,.,.,-1.1,.,55.6*,.,19.6,.
Cc1cc(C)cc(N(CC(=O)Nc2cccc(C)n2)S(=O)(=O)c2c(C)noc2C)c1,.,1.4,-1.3,3.8,9.6,5.5,.,.
COc1cc(/C=C/C(=O)c2ccc(F)cc2)cc(OC)c1OC,-19.8,-4.0,0.7,-0.7,0.3,8.9,.,.
CCN1C(=O)c2cccc3c(S(=O)(=O)Nc4ccccc4OC)ccc1c23,1.0,-5.7,17.2,4.4,56.2*,.,43.3*,79.2*
O=C(Cc1ccc(Br)cc1)NCc1ccccc1,21.6,0.7,-1.4,-0.8,64.0*,59.8,51.8*,57.1*
